PubChem BioAssay AID1159580 (chemical genetic matrix, 2015)
In all, about 5,500 compounds went through this assay and about 2,000 (36%) were called active. About 18% were inconclusive and are not listed. Rule as the data show it: active = normalized growth mostly below about 0.91 (no sharp cut-off); inconclusive = no clear call, values can overlap the other calls; inactive = mostly above about 0.92. The list shows a part of the results.

Assay: chemical genetic growth profiling, strain panel (AID 1159580);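 also: tested at 20 µM; growth read once vehicle control cultures reached saturation at 30 °C; 1 = growth at the plate median or of vehicle wells; lower values mean less growth of the strain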
Settings: S. cerevisiae deletion strains, growth OD
[1] = locus YDL101C, strain DUN1, active compounds read low
[2] = locus YJL095W, strain BCK1, active compounds read low
[3] = locus YOR061W, strain CKA2, active compounds read low

Measured: normalized growth

C/C=C(\C)C(=O)OC1[C@@H]2C=C3C4CC(=O)O[C@@H](c5ccoc5)[C@]4(C)CCC3[C@@](C)(C2=O)[C@@H](C(O)C(=O)OC)C1(C)C (some centres undefined)
inactive: locus YBR021W, strain FUR4, active compounds read low 1 | locus YBR229C, strain ROT2, active compounds read low 0.997 | locus YCL029C, strain bik1, active compounds read low 1.01 | locus YDL035C, strain GPR1, active compounds read low 0.994 | locus YDL074C, strain BRE1, active compounds read low 1.03 | [1] 1.01 | locus YDL134C, strain PPH21, active compounds read low 1.01 | locus YDL185W, strain tfp1, active compounds read low 1.02 | locus YDL192W, strain arf1, active compounds read low 1.01 | locus YDR101C, strain arx1, active compounds read low 1.01 | locus YDR162C, strain NBP2, active compounds read low 1.01 | locus YDR318W, strain mcm21, active compounds read low 1.02 | locus YDR388W, active compounds read low 1.02 | locus YDR502C, strain sam2, active compounds read low 1.03 | locus YER110C, active compounds read low 1.01 | locus YER155C, strain BEM2, active compounds read low 1 | locus YER167W, strain BCK2, active compounds read low 0.994 | locus YGL078C, strain dbp3, active compounds read low 1.03 | locus YGL086W, strain mad1, active compounds read low 1.01 | locus YGL248W, strain PDE1, active compounds read low 1 | locus YGR135W, strain pre9, active compounds read low 1.03 | locus YGR252W, strain gcn5, active compounds read low 1.02 | locus YHR079C, strain IRE1 (second series), active compounds read low 1.03 | locus YHR094C, strain hxt1, active compounds read low 1.03 | locus YHR129C, strain ARP1, active compounds read low 1 | locus YHR200W, strain rpn10, active compounds read low 1.02 | locus YIL066C, strain RNR3, active compounds read low 0.997 | locus YIL073C, strain SPO22, active compounds read low 1.05 | locus YIL125W, strain kgd1, active compounds read low 1.01 | locus YIR030C, strain dcg1, active compounds read low 1.02 | [2] 1.03 | locus YJL134W, strain LCB3, active compounds read low 1.01 | locus YJL168C, strain set2, active compounds read low 1.02 | locus YJL187C, strain SWE1 (second series), active compounds read low 1.02 | locus YJR043C, strain POL32, active compounds read low 0.983 | locus YJR075W, strain HOC1, active compounds read low 1.02 | locus YKL009W, strain mrt4, active compounds read low 1 | locus YKL068W, active compounds read low 1.01 | locus YKL085W, strain MDH1 (second series), active compounds read low 0.996 | locus YKL085W, strain MDH1, active compounds read low 0.996 | locus YKL190W, strain CNB1, active compounds read low 1 | locus YKR001C, strain vps1, active compounds read low 1.03 | locus YLR039C, strain RIC1, active compounds read low 1 | locus YLR058C, strain SHM2, active compounds read low 1 | locus YLR102C, strain apc9, active compounds read low 1.01 | locus YLR262C, strain YPT6, active compounds read low 0.97 | locus YLR268W, strain sec22, active compounds read low 1.02 | locus YLR342W, strain FKS1 (second series), active compounds read low 0.998 | locus YLR371W, strain rom2, active compounds read low 1.02 | locus YLR418C, strain cdc73, active compounds read low 1.05 | locus YML016C, strain PPZ1, active compounds read low 0.999 | locus YML032C, strain rad52, active compounds read low 1.02 | locus YML124C, strain tub3, active compounds read low 1.01 | locus YMR078C, strain ctf18, active compounds read low 1.01 | locus YMR223W, strain ubp8, active compounds read low 1.02 | locus YMR307W, strain GAS1, active compounds read low 0.998 | locus YNL067W, strain RPL9B, active compounds read low 1.02 | locus YNL128W, strain TEP1, active compounds read low 1 | locus YNL233W, strain BNI4, active compounds read low 1.05 | locus YNL250W, strain rad50, active compounds read low 1.01 | locus YNL271C, strain bni1, active compounds read low 1.02 | locus YNL298W, strain CLA4, active compounds read low 1.01 | locus YNL307C, strain MCK1, active compounds read low 1.01 | locus YNR052C, strain pop2, active compounds read low 1.03 | locus YOL006C, strain TOP1, active compounds read low 0.976 | locus YOL012C, strain htz1 1.07 | locus YOL147C, strain pex11, active compounds read low 1.01 | [3] 1 | locus YOR069W, strain VPS5, active compounds read low 1 | locus YOR136W, strain idh2, active compounds read low 1.01 | locus YOR144C, strain elg1, active compounds read low 1.01 | locus YOR184W, strain ser1, active compounds read low 1 | locus YOR316C, strain cot1, active compounds read low 1.01 | locus YPR119W, strain clb2, active compounds read low 1.02 | locus YPR141C, strain kar3, active compounds read low 1.02 | locus YPR163C, strain tif3, active compounds read low 1.01 | locus YPR167C, strain met16, active compounds read low 1.02 | strain wtn01, active compounds read low 0.994

N#Cc1c(N)sc2c1CCc1ccccc1-2
inactive: locus YAR019C, strain CDC15, active compounds read low 0.896 | locus YBR135W, strain CKS1, active compounds read low 0.898 | locus YBR136W, strain MEC1, active compounds read low 0.896 | locus YBR160W, strain CDC28, active compounds read low 0.905 | locus YDL028C, strain MPS1, active compounds read low 0.898 | [1] 0.929 | locus YDL108W, strain KIN28, active compounds read low 0.898 | locus YDR054C, strain cdc34, active compounds read low 0.89 | locus YFL009W, strain cdc4, active compounds read low 0.903 | locus YFL029C, strain CAK1, active compounds read low 0.891 | locus YFR019W, strain FAB1, active compounds read low 0.833 | locus YGR092W, strain DBF2, active compounds read low 0.545 | locus YHR079C, strain IRE1, active compounds read low 0.593 | locus YIL147C, strain SLN1, active compounds read low 0.894 | [2] 0.508 | locus YJL128C, strain PBS2, active compounds read low 0.918 | locus YNL222W, strain SSU72, active compounds read low 0.897 | locus YOL078W, strain AVO1, active compounds read low 0.898 | locus YOR231W, strain MKK1, active compounds read low 0.653 | locus YOR329C, strain SCD5, active compounds read low 0.91 | locus YPL256C, strain CLN2, active compounds read low 0.97 | locus YPR025C, strain CCL1, active compounds read low 0.911 | locus YPR106W, strain ISR1, active compounds read low 0.918 | locus YPR111W, strain DBF20, active compounds read low 0.912 | strain NNK1, active compounds read low 0.915 | strain TSCII, active compounds read low 0.899
active: locus YBL105C, strain PKC1, active compounds read low 0.897 | locus YDL017W, strain CDC7, active compounds read low 0.899 | locus YDL132W, strain cdc53, active compounds read low 0.884 | locus YDL214C, strain PRR2, active compounds read low 0.671 | locus YDR052C, strain DBF4, active compounds read low 0.905 | locus YDR226W, strain ADK1, active compounds read low 0.887 | locus YDR477W, strain SNF1, active compounds read low 0.546 | locus YER123W, strain YCK3, active compounds read low 0.596 | locus YER133W, strain GLC7, active compounds read low 0.499 | locus YFR003C, strain YPI1, active compounds read low 0.894 | locus YFR028C, strain CDC14, active compounds read low 0.884 | locus YGR040W, strain KSS1, active compounds read low 0.452 | locus YGR052W, strain FMP48, active compounds read low 0.508 | locus YHR030C, strain SLT2, active compounds read low 0.479 | locus YHR082C, strain KSP1, active compounds read low 0.568 | locus YHR205W, strain SCH9, active compounds read low 0.558 | locus YJL157C, strain FAR1, active compounds read low 0.605 | locus YJR016C, strain ILV3, active compounds read low 0.892 | locus YJR066W, strain TOR1 (second series), active compounds read low 0.474 | locus YJR066W, strain TOR1, active compounds read low 0.458 | locus YKL048C, strain ELM1, active compounds read low 0.798 | locus YKL067W, strain YNK1, active compounds read low 0.664 | locus YKL101W, strain HSL1, active compounds read low 0.66 | locus YKL193C, strain SDS22, active compounds read low 0.888 | locus YKL203C, strain TOR2, active compounds read low 0.489 | locus YLR113W, strain HOG1, active compounds read low 0.806 | locus YLR133W, strain CKI1, active compounds read low 0.593 | locus YLR403W, strain SFP1, active compounds read low 0.401 | locus YML070W, strain DAK1, active compounds read low 0.642 | locus YMR001C, strain CDC5, active compounds read low 0.886 | locus YMR205C, strain PFK2 (second series), active compounds read low 0.69 | locus YMR277W, strain FCP1, active compounds read low 0.88 | locus YNL006W, strain LST8, active compounds read low 0.903 | locus YNL020C, strain ARK1, active compounds read low 0.611 | locus YNL161W, strain CBK1, active compounds read low 0.898 | locus YNL183C, strain NPR1, active compounds read low 0.492 | locus YNL207W, strain RIO2, active compounds read low 0.867 | locus YNL307C, strain MCK1 (second series), active compounds read low 0.508 | locus YOL136C, strain PFK27, active compounds read low 0.636 | [3] 0.616 | locus YOR119C, strain RIO1, active compounds read low 0.506 | locus YPL031C, strain PHO85, active compounds read low 0.464 | locus YPL153C, strain RAD53, active compounds read low 0.494 | locus YPL204W, strain HRR25, active compounds read low 0.491 | locus YPL209C, strain IPL1, active compounds read low 0.888
